In the library only some 5.7% were active in any assay of this set; here they are far more common.
hcDAF12 agonist – activators of H. contortus DAF-12 nuclear receptor; HEK293 hcDAF-12 lit1-tk-luc reporter, luminescence; 0% DMSO, 100% Δ7-dafachronic acid; activation, % at 6.8 µM; 1.4% of 370,000 active;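 active = activation above the mean of all tested compounds plus 3 SD, cut at about 5.5% in these data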;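 note: 100% = response to 3 µM Δ7-dafachronic acid high control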
DAX1 inh-1 – inhibitors of DAX1 repression of SF-1 activated StAR promoter; AID 652010; 1.1% of 370,000 active; inhibition, % at 6.8 µM; HEK293T StAR-luciferase reporter, SF-1/DAX-1 repression relief;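 active = inhibition above the mean over all tested compounds plus 3 SD, cut at about 3.6% in these data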;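 note: 0% = DAX-1 cells with DMSO and 100% = cells lacking DAX-1 with DMSO; higher inhibition means more luminescence from relief of DAX-1 repression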
DAX1 inh-2 – NR0B1 (DAX1) inhibition; P51843; HEK293 Gal4-DAX1 luciferase reporter, luminescence; inhibition, % at 6.75 µM; 0.99% of 340,000 active;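 active = inhibition above the mean over all tested compounds plus 3 SD, cut at about 4.2% in these data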;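 note: 0% = DAX1-transfected cells with DMSO and 100% = empty-vector control cells with DMSO; inhibition shows as a rise in luminescence from relieved DAX1 repression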
hgDAF12 agonist – hgDAF-12 agonism, primary luciferase screen. HEK293 GAL4-hgDAF12 UAS-luciferase reporter, agonist luminescence; normalized to butyrate control. activation, % at 6.8 µM. 1.8% of 370,000 active. AID 687014;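 active = activation above a cutoff set at the mean of all screened compounds plus 3 SD, cut at about 10% in these data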;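 note: 0% = DMSO wells and 100% = sodium butyrate wells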
ssDAF12 agonist – S. stercoralis DAF-12 activation, primary screen | activation, % at 6.8 µM | 1% of 370,000 active | HEK293 ssDAF-12/GRIP1 lit1-tk-luc reporter, luminescence; % of 3 µM dafachronic acid response;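 active = activation above the mean over all tested compounds plus 3 SD, cut at about 0.9% in these data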;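 note: 0% = DMSO-only wells and 100% = 3 µM delta7-dafachronic acid wells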
AHR act – human AHR activation | AHR-responsive luciferase reporter cells, luminescence | 2.5% of 320,000 active | activation, % at 5 µM; in the data active = activation above about 47%;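 note: 0% = vehicle wells and 100% = reference agonist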
AHR act confirm – human AHR activation, confirmation. activation, % at 9 µM. shares compounds with AHR act. 87% of 2,300 active. human cells, AHR-responsive luciferase reporter, luminescence. AID 2845; in the data active = activation above about 49%;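 note: HepG2 hepatoma cells carrying a DRE-driven firefly luciferase reporter; 0% = vehicle wells and 100% = reference agonist wells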
PXR act counter – activates human PXR in AHR activator counter-screen | 88% of 2,300 active | shares compounds with AHR act | activation, % at 11.6 µM | cell-based PXR reporter, luciferase luminescence; in the data active = activation above about 11%;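 note: human hepatoma DPX-2 cells expressing full-length human PXR; 0% = DMSO and 100% = reference agonist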
Target sequence (O75469 whole entry, looked up): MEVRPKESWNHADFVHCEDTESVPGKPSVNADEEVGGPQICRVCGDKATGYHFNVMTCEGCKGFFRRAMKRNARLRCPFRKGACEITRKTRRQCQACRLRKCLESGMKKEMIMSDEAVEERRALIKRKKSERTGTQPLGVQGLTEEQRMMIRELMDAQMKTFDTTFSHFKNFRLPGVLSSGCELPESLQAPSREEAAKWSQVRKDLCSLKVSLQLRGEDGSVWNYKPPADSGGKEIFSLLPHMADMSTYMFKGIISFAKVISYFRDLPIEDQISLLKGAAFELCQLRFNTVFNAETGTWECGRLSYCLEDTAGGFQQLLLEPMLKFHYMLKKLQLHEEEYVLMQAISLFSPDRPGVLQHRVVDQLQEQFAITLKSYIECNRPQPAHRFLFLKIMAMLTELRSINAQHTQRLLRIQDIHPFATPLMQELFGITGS
An asterisk follows results filed as active; x = no result given.

SMILES	hcDAF12 agonist	DAX1 inh-1	DAX1 inh-2	hgDAF12 agonist	ssDAF12 agonist	AHR act	AHR act confirm	PXR act counter
CS(=O)(=O)N(CC(=O)NCc1ccco1)c1cccc([N+](=O)[O-])c1	3	-1	-1	-2	-1	-1	x	x
O=C1C=C(c2ccc(-c3ccccc3)c(F)c2)C[C@@H](c2ccc3c(c2)OCO3)C1	-1	0	2	-2	-1	3	x	x
O=[N+]([O-])c1cccc(-c2cc3ccccc3[nH]2)c1	2	-1	0	3	-1	84*	134*	15*
O=C(O)COCC(=O)Nc1ccccc1-c1ccccc1	1	0	0	1	0	1	x	x
COc1cc2c(cc1NC(=O)CSc1ccccn1)oc1ccccc12	6.5*	2	1	4	0	105*	91*	16*
COc1cc(OC)c(C(=O)O/N=C(\N)c2ccccn2)cc1OC	-2	0	1	2	-1	3	x	x
CCc1cc(C(=O)COc2ccc(F)cc2)c(O)cc1O	0	1	1	4	-1	6	x	x
COc1ccc(Cl)cc1Nc1nc(N)c2ccccc2n1	6	0	0	6	1	105*	115*	14*
CCOc1ccc(NC(=O)Nc2cccc(C)n2)cc1	1	0	1	4	-1	80*	71*	18*
COc1ccc(C(=O)OCCCN(C)C2CN(Cc3cn(Cc4cccc(F)c4)nn3)S(=O)(=O)C2)cc1OC (centres undefined)	-2	-1	x	4	-1	x	x	x
CN1CCN(c2ccc(NC(=O)c3sc4ccccc4c3Cl)cc2)CC1	1	1	3	11*	-1	80*	49*	x
OCCC#Cc1c(-c2ccsc2)sc2ccccc12	0	0	1	-1	-1	86*	62*	13*
O=S(=O)(Nc1cc(C(F)(F)F)ccc1N1CCOCC1)c1ccccc1	0	0	3	-2	-2	-1	x	x
CC1(C)CCC(=O)N2CC[C@H]3C[C@H](OC(=O)Nc4ccccc4)C[C@@H]1[C@H]32	1	1	1	9	-1	8	x	x
O=C(/C(=C\c1ccccc1)c1nc2ccccc2[nH]1)c1ccc(Cl)cc1	1	1	0	11*	0	80*	16	117*
CCc1ccccc1Nc1nc(N)nc(COC(=O)c2cccn2C)n1	-2	3	0	-4	-2	8	x	x
CSc1nc(N)c2c3c(sc2n1)COC(C(C)C)C3 (centres undefined)	1	0	1	1	0	97*	109*	18*
Cc1ccccc1-c1nsc(SCC(=O)NCc2ccc3c(c2)OCO3)n1	-2	0	2	5	-1	86*	44	30*
Cc1nc(NC(=O)c2ccco2)sc1-c1csc(Nc2ccc(Cl)cc2Cl)n1	-1	0	-1	0	-1	88*	75*	26*
COc1ccc(C2C(C#N)=C(N)N(Nc3ccccc3)C3=C2C(=O)CC(C)(C)C3)cc1C (centres undefined)	-2	-1	-1	-4	-2	3	x	x
CCOc1nc2cnccc2n(CC(=O)Nc2ccccc2C(=O)OC)c1=O	1	0	0	2	-1	7	x	x
COc1ccc2c(C)nc(Nc3nc(C)cc(C)n3)nc2c1	0	0	2	-1	0	109*	101*	21*
CCCC(=O)N1CCN(c2ccc(NC(=O)c3ccco3)cc2)CC1	0	0	0	3	-1	2	x	x
C/C(=N\Nc1ccc([N+](=O)[O-])cc1)c1cc2ccccc2o1	6.4*	0	0	4	-1	81*	128*	15*
Cc1ccccc1OCC(=O)NCCN(C)C	-1	0	0	-1	-1	2	x	x
SMILES	hcDAF12 agonist	DAX1 inh-1	DAX1 inh-2	hgDAF12 agonist	ssDAF12 agonist	AHR act	AHR act confirm	PXR act counter
COc1cc(NC(=O)c2cc(C)on2)cc(C(=O)Nc2cccc(C(F)(F)F)c2)c1	-3	-2	-1	-3	-1	130*	106*	21*
CC(C)[C@H](NC(=O)c1ccccc1Cl)C(=O)OCc1cc(=O)n2cc(Br)ccc2n1	1	0	0	0	-2	-2	x	x
Cc1ccc(C2=NCCn3c2c2ccc([N+](=O)[O-])cc2[n+]3[O-])cc1	0	-1	-1	-1	-1	19	x	x
CCNC(=S)Nc1cccc([N+](=O)[O-])c1	x	x	x	x	x	3	x	x
CNC(=O)c1[nH]cnc1C(=O)Nc1ccc(C)cc1	1	0	1	1	-1	25	x	x
Cn1c(=O)c2nc(-c3ccccc3)oc2c2ccccc21	1	0	1	3	0	104*	120*	22*
COc1ccc(C)cc1Nc1nc(-c2c[nH]c3ccccc23)cs1	5.8*	-1	1	-3	0	89*	64*	17*
Cc1ccc(S(=O)(=O)NN=C2CCCc3ccccc32)cc1	0	-2	1	2	-1	x	x	x
CCOc1cccc(C(=O)Nc2ccc3[nH]ncc3c2)c1	5	3	1	13*	-1	93*	41	23*
O=S(=O)(Nc1cccc(-c2ccc(N3CCCCCC3)nn2)c1)c1ccccc1Cl	-2	1	0	3	-1	4	x	x
S=c1[nH]c(-c2ccccc2)cn1/N=C/c1ccncc1	2	0	-1	3	-1	88*	135*	8
Cc1cc(Cl)ccc1NC(=S)N1CCN(Cc2ccccc2)CC1	-3	-1	0	-3	-2	5	x	x
COc1ccccc1NC(=O)c1nc[nH]c1C(=O)Nc1ccccc1OC	-1	0	1	0	-1	108*	53*	19*
O=C(N/N=C\c1c(O)ccc2ccccc12)c1ccc(O)cc1	-4	-3	2	-9	0	24	x	x
CC(C)CC(=O)NC(=S)Nc1nc(-c2cccc3ccccc23)cs1	0	0	-1	-1	-1	80*	53*	29*
C=CCc1ccccc1OCCOc1ccc([N+](=O)[O-])cc1/C=N/NC(N)=O	-1	0	0	0	-1	111*	90*	35*
O=C(C1CCN(S(=O)(=O)N2CCC3(CC2)OCCO3)CC1)N1CCCCC1	-2	0	0	2	-1	-4	x	x
